Results reported in article PMC4336329 (PLoS ONE, 2015).
About 14,000 (4.5%) of roughly 310,000 compounds showed an effect of 50% or more. Effects have a minus sign here. This excerpt belongs to a sample that is enriched for strong results.

Target: human ether-à-go-go-related gene (hERG) potassium channel (human, UniProt Q12809)
Test: primary screen, population patch clamp on CHO cells stably expressing hERG; higher = less effect of the substance
Experimental: Briefly, Chinese hamster ovary (CHO) cells stably expressing the hERG channel were dislodged from tissue culture flasks and dispensed into PPC plates. […] During the recording, background leak currents were estimated by a 100 ms step to -80 mV from an initial holding potential of -70 mV and subtracted from the subsequent current measurement. The campaign was conducted in two phases using slight differences in recording protocol. In the first phase, the initial voltage pulse used a 100 ms step to -30 mV from a holding potential of -70 mV, a 2 s conditioning step to +25 mV, and a 2 s test step to -30 mV. During the second phase of the screen, the potential during the conditioning step was raised to +45 mV. In both phases of the campaign, a secondary voltage pulse was applied using the same parameters as the second phase initial pulse. The initial and secondary pulses were applied in the absence of compound, and upon application of 1 μM and 10 μM test concentrations. […]
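Also: peak tail current of the secondary pulse compared with the same well before compound.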

human ether-à-go-go-related gene (hERG) potassium channel, sequence (Q12809 whole entry, looked up): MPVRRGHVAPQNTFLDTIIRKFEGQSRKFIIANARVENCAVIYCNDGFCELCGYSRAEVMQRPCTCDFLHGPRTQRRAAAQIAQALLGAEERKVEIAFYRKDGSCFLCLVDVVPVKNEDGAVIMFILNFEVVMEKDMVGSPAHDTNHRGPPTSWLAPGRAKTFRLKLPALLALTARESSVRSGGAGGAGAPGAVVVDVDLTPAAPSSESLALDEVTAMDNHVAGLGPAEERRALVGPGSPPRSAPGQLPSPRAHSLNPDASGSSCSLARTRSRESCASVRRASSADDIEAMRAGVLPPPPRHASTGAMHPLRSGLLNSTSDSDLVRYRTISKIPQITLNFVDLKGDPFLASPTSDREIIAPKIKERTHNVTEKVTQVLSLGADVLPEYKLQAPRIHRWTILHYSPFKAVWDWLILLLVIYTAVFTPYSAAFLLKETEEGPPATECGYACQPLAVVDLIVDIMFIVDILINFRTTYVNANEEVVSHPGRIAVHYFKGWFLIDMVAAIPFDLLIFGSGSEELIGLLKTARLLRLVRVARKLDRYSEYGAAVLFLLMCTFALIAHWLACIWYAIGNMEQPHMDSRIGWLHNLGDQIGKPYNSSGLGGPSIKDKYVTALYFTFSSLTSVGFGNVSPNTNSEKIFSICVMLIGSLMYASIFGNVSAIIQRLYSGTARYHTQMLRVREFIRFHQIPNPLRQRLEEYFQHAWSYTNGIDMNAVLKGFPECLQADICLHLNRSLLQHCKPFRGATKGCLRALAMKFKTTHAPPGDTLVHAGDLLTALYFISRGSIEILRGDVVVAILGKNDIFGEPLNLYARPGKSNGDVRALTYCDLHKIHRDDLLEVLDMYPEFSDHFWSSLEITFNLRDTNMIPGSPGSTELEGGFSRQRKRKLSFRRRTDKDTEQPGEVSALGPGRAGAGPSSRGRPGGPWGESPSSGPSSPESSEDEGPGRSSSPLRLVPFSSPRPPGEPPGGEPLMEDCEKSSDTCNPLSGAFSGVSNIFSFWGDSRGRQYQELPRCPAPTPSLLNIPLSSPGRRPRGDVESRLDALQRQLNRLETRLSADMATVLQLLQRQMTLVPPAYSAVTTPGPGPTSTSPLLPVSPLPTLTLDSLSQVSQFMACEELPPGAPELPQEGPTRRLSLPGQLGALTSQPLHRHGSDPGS

SMILES | hERG current change (%, negative = inhibition) at 10uM [%]
CC(C)(C)OC(=O)N1CCC(C(=O)NCC2CCCO2)CC1 (stereo not drawn) | 16.5
Cn1c(CN2CCN(C(=O)c3ccccc3Cl)CC2)nc2cc([N+](=O)[O-])ccc21 | -70.7
Cc1c(CN2CCCC(C(=O)Nc3cccc(-n4cccn4)c3)C2)cnn1C (stereo not drawn) | 7.86
O=C(NCc1ccccn1)c1ccc(OC2CCN(Cc3ccccc3)CC2)cc1 | -10.2
O=C1CC(N2CCN(c3ccccc3)CC2)C(=O)N1c1cccc(Br)c1 (stereo not drawn) | -1.92
CCCc1ccc(Oc2c(-c3ccc(O)c(C)c3O)n[nH]c2C)cc1 | -13.2
Cc1csc(C(C)NC(=O)c2ccc(OC3CCN(CCc4ccccc4)CC3)cc2)n1 (stereo not drawn) | -66.2
O=C(CN(c1ccccc1)S(=O)(=O)c1ccccc1[N+](=O)[O-])Nc1ccccc1C(=O)N1CCOCC1 | 3.76
O=C(Nc1ccc(-c2nc3ccccc3s2)c(O)c1)C1=COCCO1 | -73.1
CC(NC(=O)COC(=O)c1cc([N+](=O)[O-])ccc1N1CCOCC1)c1ccc(F)cc1 (stereo not drawn) | -56.8
COc1ccc(OC)c(/C=C/C(=O)Oc2ccc(C(C)=O)cc2)c1 | 13.8
Cc1c(Br)c(=O)oc2c(Br)c(O)ccc12 | 19.9
COc1ccc(-c2cn3c(C)c(C(=O)N4CCN(c5ccc(F)cc5)CC4)sc3n2)cc1 | 1.07
Cn1c(SCC(=O)NCCN2C(=O)CSC2=O)nc2ccccc2c1=O | -2.05
Cc1cc(NC(=O)COc2c(C)cccc2C)no1 | 22.3
COC(=O)Cc1ccc(NC(=S)N2CCCC(C)C2)cc1 (stereo not drawn) | 12.7
OC(CNC1CCCCC1)C(F)(F)F (stereo not drawn) | -2.73
O=C(COc1ccc(/C=N/NC(=O)c2ccccc2O)cc1)Nc1ccc([N+](=O)[O-])cc1 | 13.7
C/C(=N\NC(N)=S)c1cccnc1 | 2.44
Cc1ccc(/C([O-])=C(/C(=S)NCc2ccco2)[n+]2ccccc2)cc1[N+](=O)[O-] | -18
O=C(NCC(c1cccnc1)N1CCN(c2ccc(F)cc2)CC1)c1cccc(Cl)c1 (stereo not drawn) | -66.2

SMILES | hERG current change (%, negative = inhibition) at 10uM [%]
Cc1ccc(NC(=O)C(=O)NCCN2CCN(Cc3ccc([N+](=O)[O-])cc3)CC2)cc1 | -72.8
COc1cccc(CNC(C)(C)CO)c1OCc1ccc(Cl)cc1.Cl | -56.6
CCOC(=O)Nc1ccc2c(c1)ncn2C1CCCCC1 | -8.98
Cc1c(C(=O)Nc2cccc(Cl)c2)cn2c(nc3ccccc32)c1C#N | 6.75
CCN(CC)CCCNC(=O)c1nn(-c2ccc(OC)cc2OC)c(=O)c2ccccc12 | -0.745
O=c1cc(CN2CCCCC2)nc(C2CC2)[nH]1 | -2.2
O=C1C=C(c2ccc3c(c2)OCO3)C[C@@H](c2ccc(Cl)cc2)C1 | 5.86
O=C(NCc1ccco1)/C(=C/C=C/c1ccccc1)NC(=O)c1ccco1 | -36.4
CN(C)CCCN(Cc1ccccc1)C(=S)Nc1ccc(OC(F)F)cc1 | -70.3
C=CCNc1nc(NCC)nc(N2CCOCC2)n1 | -0.791
COc1ccccc1NC(=S)NNC(=O)c1ccccc1Br | -70.9
Cc1ccc(-n2ncc3c2ncn2c(C)nnc32)cc1C | -10.5
Cc1nn2c(N)c(C#N)cnc2c1-c1ccc(Cl)cc1 | -0.156
COc1ccc(OCC(O)CN2CCCCC2)cc1.Cl (stereo not drawn) | 8.1
CN1CCN(c2ccccc2NC(=O)c2ccc(OCc3ccccc3)cc2)CC1 | -41.9
Cc1cc(NC(=O)c2cccs2)ncc1NC(=O)C(C)(C)C | 9.59
C1=C(CCNc2ncnc3c2cnn3-c2ccccc2)CCCC1 | 8.79
Cc1c(NC(=O)COc2c(F)c(F)c(F)c(F)c2F)c(=O)n(-c2ccccc2)n1C | 0.328
Cc1ccsc1C(=O)OCC(=O)NC1CCCC1 | 13
COc1ccccc1N1CCN(C(CNS(=O)(=O)c2cc(F)ccc2F)c2cccnc2)CC1 (stereo not drawn) | -35
COCCN1CCN(Cc2nc(Cc3ccc(OC)c(OC)c3)no2)CC1 | 3.84

SMILES | hERG current change (%, negative = inhibition) at 10uM [%]
CCCC(=O)Oc1ccc(N(C(=O)CCC)S(=O)(=O)c2cccs2)cc1 | 10.9
CCN(C(=O)CN1C(=O)NC(c2ccccc2)(c2ccc(C)c(C)c2)C1=O)C1CCS(=O)(=O)C1 (stereo not drawn) | -53.4
O=C1N(CC(=O)N2CCc3ccccc32)CCN1Cc1ccccc1Cl | -12.1
COC(C(=O)Nc1ccnn1C1CCN(Cc2nccs2)CC1)c1ccccc1 (stereo not drawn) | 0.847
COc1cccc(OCc2ccc(Cl)cc2)c1C#N | 19.6
COC(=O)c1cc(CNC(=O)c2ccccc2Cl)ccc1OC | 0.487
O=C(NCc1cccnc1)c1ccccc1-c1ccccc1 | -0.462
CCCCCCN1C=CC=C/C1=C/C=C(C#N)C#N | -76.5
O=C(C[n+]1cc(-c2ccc(Cl)cc2)n2c1CCC2)N1c2ccccc2Sc2ccccc21.[Cl-] | -22.1
CCNC(=O)C(=O)Nc1ccc([N+](=O)[O-])cc1 | 2.37
Cc1cccc(N2CCN(S(=O)(=O)c3ccc4c(c3)CCC(=O)N4)CC2C)c1 (stereo not drawn) | -8.91
COc1ccnc(CN(C)C(=O)C2CCC(=O)N(CCN(C)C)C2)c1 (stereo not drawn) | 17.5
CCN(CC)C(=O)c1cc2c(=O)c3cc(F)ccc3oc2nc1C | -10.8
COC(=O)C1CN(C(=O)C(C)Oc2ccccc2F)c2ccccc2O1 (stereo not drawn) | 15.6
COc1ccc2cc(C(c3nnnn3Cc3ccc(F)cc3)N3CCCCCC3)c(=O)[nH]c2c1 (stereo not drawn) | -23.3
N#Cc1ccc(NC(=O)CN2CCCCCC2)cc1Cl | -21.3
COc1ccc(CCN(C(=O)c2ccc(F)cc2)C2=CC3CCC(C2)N3C)cc1OC.Cl (stereo not drawn) | -46.6
CN1CCN(CCCN(Cc2cccs2)C(=S)Nc2ccc(Cl)cc2)CC1 | -71.8
COC1=CC(=O)C[C@@H](C)[C@]12Oc1c(Cl)c(OC)cc(OC)c1C2=O | -9.99
C=CCn1c(SCC(=O)c2ccc(OC)cc2)nnc1-c1cc2cccc(OC)c2o1 | 25.8
COc1ccc(NC(=O)[C@H](NC(=O)[C@@H]2Cc3ccccc3CN2)c2ccccc2)cc1 | -50.3

SMILES | hERG current change (%, negative = inhibition) at 10uM [%]
COc1cccc(-n2c(SCC(=O)NCc3cccs3)nc3ccccc3c2=O)c1 | -2.74
CCOC(=O)C1=C(C)NC(=O)CC1c1ccccc1OC (stereo not drawn) | 7.62
Cc1cc(Br)c(S(=O)(=O)NCCN2CCOCC2)cc1C | 7.8
Cc1ccc(C(=O)c2c3ccc(C(F)(F)F)cc3[n+]([O-])n2CCC[NH3+])cc1.O=C([O-])C(F)(F)F | -75
COc1ccc(CCN(C)C(=O)CNC(=O)Cc2cccc3ccccc23)cc1OC | -1.9
O=C(Nc1ccc(N2CCOCC2)c(Cl)c1)c1ccccc1F | 3.56
CC(C)(C)N(NC(=O)OCc1ccccc1)C(=O)c1ccccc1Cl | -17.5
CSc1nc2ccccc2c(=O)n1Cc1ccc(F)cc1 | 15.4
COc1cc(C(CCN2CCCCC2)c2c(OC)cc(OC)c3c(C)cc(=O)oc23)cc(OC)c1OC (stereo not drawn) | -99.6
CCCOc1ccc(C(=O)N2CCN(c3ccc(N)cc3Cl)CC2)cc1 | -31.7
O=[N+]([O-])c1cc(S(=O)(=O)/N=C(/c2ccccc2)N2CCOCC2)ccc1Cl | -23.9
O=C(c1cccc(C(F)(F)F)c1)C1CCCN(Cc2cccn2-c2ncccn2)C1 (stereo not drawn) | -95.7
COc1ccc(C(=O)CSc2nnc(NC(=O)C3CC(=O)N(c4cccc(OC)c4)C3)s2)cc1 (stereo not drawn) | 15.6
COc1ccccc1C(=O)C1CCCN(C(=O)c2ccccc2Cl)C1 (stereo not drawn) | 10.4
Cc1cccn2c(=O)c(/C=C(\C#N)S(=O)(=O)c3ccccc3)c(N3CCN(Cc4ccccc4)CC3)nc12 | -4.68
CCCCCCn1c(O)c(C=NCCN2CCOCC2)c(=O)[nH]c1=O | -7.56
COc1ccc(N2C(=O)CSC2c2cccs2)cc1 (stereo not drawn) | -3.37
Cc1cc(C(=O)CN2C(=O)c3ccccc3C2=O)c(C)n1C1CC1 | -1.31
